PubChem BioAssay AID1159580 (chemical genetic matrix, 2015)
Out of some 5,500 compounds screened, about 2,000 (36%) were called active. Inconclusive results (about 18%) are left out. No stated cut-off is given here; in the data, active means normalized growth mostly below about 0.91 (no sharp cut-off); inconclusive means no clear call, values can overlap the other calls; inactive means mostly above about 0.92. This is one part of the list.

Experiment: chemical genetic growth profiling, strain panel (AID 1159580);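 further: tested at 20 µM; growth read once vehicle control cultures reached saturation at 30 °C; 1 = growth at the plate median or of vehicle wells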
Settings: S. cerevisiae deletion strains, growth OD

Measured: normalized growth

NC(=O)CNCCC(c1ccccc1)c1ccccc1
inactive: locus YAL040C, strain CLN3, stronger effect = lower value 0.962 | locus YCL061C, strain MRC1 (second series), stronger effect = lower value 0.987 | locus YDR363W, strain ESC2, stronger effect = lower value 0.965 | locus YER002W, strain NOP16, stronger effect = lower value 0.969 | locus YGR078C, strain PAC10, stronger effect = lower value 0.993 | locus YGR229C, strain SMI1, stronger effect = lower value 0.895 | locus YNL153C, strain GIM3, stronger effect = lower value 1.04 | locus YNL175C, strain NOP13, stronger effect = lower value 0.993 | locus YNL197C, strain WHI3, stronger effect = lower value 1.01 | locus YNL224C, strain SQS1, stronger effect = lower value 0.991 | locus YOR083W, strain WHI5 (second series), stronger effect = lower value 1.03 | locus YPL241C, strain CIN2, stronger effect = lower value 0.984
